# The list is not random: actives were taken first. Their share in the collection is about 3.5%.
# TEAD-YAP inh: TEAD-YAP interaction inhibition; HEK-TIYL cells, TEAD-Gal4/YAP UAS-luciferase luminescence; AID 1259422; 640,000 tested, 1.4% active; inhibition, % at 9.12 µM; in the data active = inhibition above about 32%;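 also: 0% = median of test compound wells and 100% = reference inhibitor wells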
# FBW7 activator: human FBW7 E3 ligase activation, primary screen. AlphaScreen FBW7–phospho-cyclin E peptide binding, activator screen. normalized activity (activation), % at 26.1 µM. 650,000 tested, 0.13% active. AID 1259310; in the data active = normalized activity above about 1.9%;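 also: purified mutant Fbw7 with reduced substrate affinity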
# MITF inh: human MITF inhibition, primary screen; O75030; AlphaScreen MITF homodimerization, bead proximity signal; inhibition, % at 2.6 µM; 650,000 tested, 0.91% active; AID 1259374; in the data active = inhibition above about 50%;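 also: 0% = vehicle wells with protein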
# Target sequence (O75030 whole entry, looked up): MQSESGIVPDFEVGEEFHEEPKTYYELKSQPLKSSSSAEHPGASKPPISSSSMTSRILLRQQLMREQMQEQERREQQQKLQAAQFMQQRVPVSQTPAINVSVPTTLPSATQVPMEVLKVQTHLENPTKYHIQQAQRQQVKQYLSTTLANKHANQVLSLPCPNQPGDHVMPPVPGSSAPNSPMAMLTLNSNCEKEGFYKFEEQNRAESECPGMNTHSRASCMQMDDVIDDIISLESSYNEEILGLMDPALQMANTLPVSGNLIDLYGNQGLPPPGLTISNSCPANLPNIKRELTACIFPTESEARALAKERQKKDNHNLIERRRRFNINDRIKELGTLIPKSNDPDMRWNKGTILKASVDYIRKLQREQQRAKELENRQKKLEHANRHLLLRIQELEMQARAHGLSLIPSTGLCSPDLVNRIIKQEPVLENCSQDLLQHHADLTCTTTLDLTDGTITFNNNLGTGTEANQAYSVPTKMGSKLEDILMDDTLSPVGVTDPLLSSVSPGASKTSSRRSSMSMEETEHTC
# GPR151 activ: activates the human receptor GPR151; activation, % at 11.2 µM; PathHunter beta-arrestin GPR151 cells, luminescence; AID 1508602; 650,000 tested, 1% active; in the data active = activation above about 4.9%;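 also: 0% = median of compound wells and 100% = cells with positive control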
# MITF confirm: confirmation of human MITF inhibitors. shares compounds with MITF inh. AlphaScreen MITF homodimerization, biotin/His-MITF beads. 4,700 tested, 16% active. inhibition, % at 2.6 µM;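 active = inhibition above a cutoff derived from the DMSO control wells, cut at about 28% in these data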;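 also: 0% = MITF dimer wells with DMSO only; inhibitors lower the bead chemiluminescence by keeping MITF from dimerizing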
# AlphaScreen DR: optically interferes with AlphaScreen signal in dose response | shares compounds with MITF inh | AlphaScreen optical interference counterscreen, cell-free | IC50, µM | 480 tested, 6% active; call rule not given here
# AlphaScreen intf2: counter-screen: compounds optically interfering with AlphaScreen | shares compounds with MITF inh | LysRS AlphaScreen counterscreen, signal interference, triplicate | inhibition, % at 2.6 µM | 4,700 tested, 7.6% active | AID 1259376;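 active = inhibition above a cutoff derived from the DMSO control wells, cut at about 30% in these data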
# * hit, by the source's call; / = no result shown.
SMILES,TEAD-YAP inh,FBW7 activator,MITF inh,GPR151 activ,MITF confirm,AlphaScreen intf2,others
CN1CCCc2cc(CNC(=O)CCC3(Cc4ccco4)CCC(=O)N3)ccc21 (configuration not stated),-3.1,-0.1,9.8,2.9,/,/,
COc1ccc(CNS(=O)(=O)c2ccc(Cc3ccc(S(=O)(=O)NCc4ccc(OC)cc4)cc3)cc2)cc1,0.9,0.7,16.4,2.3,/,/,
CCOc1cc(CN2CCN(Cc3cc(OC)ccc3OC)CC2)ccc1OC,5.4,0.0,57.7*,0.6,7.6,10.3,
C=CCc1ccccc1OCC(O)Cn1c(CO)nc2ccccc21 (configuration not stated),10.8,-0.1,11.3,0.0,/,/,
Cc1ccsc1CN1CC(=O)N(c2ccc(Oc3ccccc3)cc2)C1=S,4.8,0.0,13.5,2.6,/,/,
Cc1cc(C)nc(NS(=O)(=O)c2ccc(N3C(=O)C=CC3=O)cc2)n1,-4.2,-0.5,60.7*,1.2,37.2*,5.5,AlphaScreen DR=>6.48
COc1ccc(CN2CCN(C3CCCCC3)CC2)c(OC)c1OC,7.5,0.1,76.0*,0.7,-3.7,2.1,
CC1=NN(c2nnc(C)c(=O)[nH]2)C(=O)C1,7.3,-0.1,103.2*,-1.3,82.7*,100.0*,
O=C(CN(Cc1ccccc1)S(=O)(=O)c1cc(Cl)ccc1Cl)NCC1CCCO1 (configuration not stated),-1.9,0.0,14.0,0.3,/,/,
COc1ccc(N2C(=O)C3CCCCC3C2=O)cc1NC(=O)c1ccc(Cl)cc1Cl (configuration not stated),8.0,-0.1,76.0*,0.5,8.2,19.5,
COC(=O)C(C)CN1CCN(C)CC1 (configuration not stated),-3.2,-0.2,59.7*,0.1,-22.9,-6.4,
c1cc2c(cc1CN1CCN(c3nc(NC4CC4)c4ncn(C5CCCCC5)c4n3)CC1)OCO2,3.5,-0.3,14.5,0.3,/,/,
O=C1N[C@@H](CC2CCCCC2)C(=O)N2CCN(C(=O)Nc3ccccc3)C[C@H]12,7.3,-0.2,77.0*,-1.3,70.3*,-10.4,AlphaScreen DR=>6.48
C/C(=N\OCC(O)CN1CCOCC1)C1COc2ccccc2O1 (configuration not stated),-4.6,-0.3,51.1*,-0.1,-1.7,9.9,
O=C(CN1CCN(CC(=O)c2ccco2)CC1)Nc1ccc2c(c1)OCCO2,0.0,-0.6,68.5*,-0.6,10.5,17.3,
COc1cccc(CNC(=O)c2nc3ccc(-c4ncnc5[nH]ccc45)cc3c(=O)[nH]2)c1,-8.7,-0.1,-2.8,1.0,/,/,
Clc1ccc(N2CCN(Cc3cccnc3)CC2)cc1,-3.0,-0.1,51.8*,-0.5,-2.3,8.0,
Brc1c(OCCCCn2ccnc2)ccc2ccccc12,-20.1,0.2,78.0*,-2.1,-11.1,-3.0,
COc1ccc(NC(=O)/C(=C/c2ccco2)n2nnnc2-c2ccccc2)c(OC)c1,-7.2,-0.1,5.0,1.5,/,/,
CN1CCC(N(C)CC(O)COC(c2ccc(F)cc2)c2ccc(F)cc2)CC1 (configuration not stated),3.4,-0.2,60.1*,-0.5,-11.5,3.5,
Cc1cc(C)c(C(=O)/C=C/c2ccncc2)c(=O)[nH]1,31.7,0.1,-12.9,-0.2,/,/,
CC(=O)CC(O)(c1ccccc1)C(F)(F)C(F)F (configuration not stated),-14.5,-0.1,4.6,1.2,/,/,
COc1ccc(/C=C/C(=O)O)cc1S(=O)(=O)NC(C)(C)C,9.4,0.2,-6.0,3.1,/,/,
Cc1cccc(Nc2nc(-c3c(C)nc4cc(C)ccn34)cs2)c1,11.0,0.0,-12.0,-0.4,/,/,
Cc1ccc(S(=O)(=O)N(C(=O)NC(=O)Nc2ccc(I)cc2)c2ccc(Cl)cc2)cc1,-5.8,0.2,-15.7,-1.8,/,/,
O=C(CNC(=O)c1cccc(F)c1)N/N=C/c1cc(Cl)ccc1O,-4.7,-0.1,-1.5,1.9,/,/,
COC(=O)c1c(NC(=O)c2ccc(OC)c(OC)c2)sc2c1CCCC2,8.9,0.1,2.3,-0.4,/,/,
O=[N+]([O-])c1ccccc1CN1CCN(CCOCCO)CC1,-1.1,-0.1,61.8*,0.0,19.1,0.7,
COc1ccc(/C=N/Nc2nncc(-c3ccccc3)n2)cc1Br,-3.9,0.0,64.7*,-0.1,-11.3,-8.8,
